From PubChem BioAssay (NCATS)
Results filed as inconclusive are left out. The source made the active and inactive calls. Unless noted, calls follow the shape of the dose curve; as a rule, active = well fitted curve in the direction sought with a large enough effect; inconclusive = small, poorly fitted or top-dose-only effect, or another doubt; inactive = no such curve, though single readings can be large; an effect the other way counts as inactive or inconclusive.

What was measured:
[1] = AP1 Signaling Pathway (AID 357; active = well fitted curve in either direction with a large enough effect, not every such curve was filed as active;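 also: ME-180 reporter cells stimulated with EGF at its EC50 level; % is scaled to controls: 0 for no effect and ±100 for the full control effect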); settings: ME-180 AP-1-bla reporter, EGF-induced, beta-lactamase ratio, 5 h; at 7.69 µM (top of the series) unless noted
Method in brief: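 In this screen, ME-180 cells in Opti-MEM with 0.5% dialyzed FBS received EC50 EGF and compound titrations for 5 h. AP-1 reporter beta-lactamase was detected via CCF4 ratio, giving AC50 for positive and negative modulators.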

[2] = molecular target: Cytochrome P450 1A2 (Homo sapiens) (UniProt P05177); experiment: p450-cyp1a2 (AID 410; calls by dose curve;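 also: -100% = full effect of reference inhibitor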)
Method in brief: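 O-Demethylation of luciferin 6' methyl ether by human CYP1A2 is monitored as luciferase luminescence. Substrate sits at Km (100uM); enzyme is 20nM. Values are scaled to 57 uM furafylline as maximal inhibition.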

[3] = NFAT Signaling Pathway (AID 444; active = well fitted curve in either direction with a large enough effect, not every such curve was filed as active;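 also: carbachol stimulus at about its EC50 of 1 µM final; % is scaled to controls: 0 for no effect and ±100 for the full control effect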); settings: Jurkat NFAT-bla M1, carbachol, beta-lactamase ratio, 5 h; at 7.69 µM (top of the series) unless noted
Method in brief: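 Read-out: CCF4 FRET ratio (460 nm/530 nm) after 1 h RT dye loading, used for %activity and AC50 from titration series. Cells: Jurkat NFAT-β-lactamase/M1 line, treated with compound plus 1 uM carbachol for 5 h, 37 °C.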

[4] = Stat Signaling Pathway (AID 446; active = well fitted curve in either direction with a large enough effect, not every such curve was filed as active;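 also: ME-180 cervical cancer cells given 40 pM IL-6 alongside compound; SIE-controlled beta-lactamase reporter measured as 460/530 nm FRET emission ratio; % is scaled to controls: 0 for no effect and ±100 for the full control effect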); settings: ME-180 (cervical carcinoma) SIE beta-lactamase reporter, IL-6 stimulated, 5 h; at 7.69 µM (top of the series) unless noted
Method in brief: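 FRET read-out (405 nm excitation, 460/530 nm emission) of a beta-lactamase reporter under a STAT-inducible element in ME-180 cervical carcinoma cells. Cells with compound receive 40 pM IL-6 for 5 h. Values are normalised to AC90 stimulation and AC90 JAK-inhibitor controls.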

[5] = molecular target: Glucocorticoid receptor (Homo sapiens) (UniProt P04150); experiment: GR-GFP Redistribution (AID 450;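 active = compounds whose dose series gives a full or clear partial fitted curve of increased nuclear translocation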; also: potency is read from the fitted curve at half-maximal effect); settings: U2OS GR-GFP nuclear translocation, laser cytometry, 2 h
Chain of Glucocorticoid receptor (Homo sapiens) (P04150 whole entry, looked up, the tested form may be a part): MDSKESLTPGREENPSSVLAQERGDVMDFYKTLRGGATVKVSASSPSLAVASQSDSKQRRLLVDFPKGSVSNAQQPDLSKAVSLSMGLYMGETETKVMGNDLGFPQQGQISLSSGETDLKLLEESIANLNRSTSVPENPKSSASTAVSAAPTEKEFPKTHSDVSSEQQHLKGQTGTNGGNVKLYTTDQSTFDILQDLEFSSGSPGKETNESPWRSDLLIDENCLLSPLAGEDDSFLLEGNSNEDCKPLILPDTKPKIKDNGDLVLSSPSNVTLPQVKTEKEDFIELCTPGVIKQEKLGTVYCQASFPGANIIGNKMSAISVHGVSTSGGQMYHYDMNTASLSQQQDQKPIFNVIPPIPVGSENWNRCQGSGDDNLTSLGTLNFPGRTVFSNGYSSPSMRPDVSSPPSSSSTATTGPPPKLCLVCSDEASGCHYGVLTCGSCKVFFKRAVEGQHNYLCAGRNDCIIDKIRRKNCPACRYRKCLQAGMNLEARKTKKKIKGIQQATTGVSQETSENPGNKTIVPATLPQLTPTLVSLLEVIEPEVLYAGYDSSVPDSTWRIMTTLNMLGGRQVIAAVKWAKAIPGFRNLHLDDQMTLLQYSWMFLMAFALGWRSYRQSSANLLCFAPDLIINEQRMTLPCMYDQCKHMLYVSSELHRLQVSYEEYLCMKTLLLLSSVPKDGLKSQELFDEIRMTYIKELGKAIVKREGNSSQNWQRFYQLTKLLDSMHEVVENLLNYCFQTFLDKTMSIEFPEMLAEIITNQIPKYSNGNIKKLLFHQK

[6] = molecular target: Glucocorticoid receptor (Homo sapiens) (UniProt P04150); experiment: GR-EFC Redistribution (AID 451; calls by dose curve; also: potency is read from the fitted curve at half-maximal effect); settings: CHO-K1 GR-EFC translocation, beta-gal luminescence, 2 h
Method in brief: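 Translocation of GR-ED fusion to nuclear EA restores b-gal, read by luminescence after 1 h room-temperature detection. Engineered CHO-K1 biosensor cells, 1,000/well, exposed 2 h at 37 C to titrations up to 46 uM final.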

[7] = molecular target: 3',5'-cyclic-AMP phosphodiesterase 4B (Homo sapiens) (UniProt Q07343); experiment: qHTS Assay for Inhibitors of PDE-IV (AID 607; active = well fitted activation curve with a large enough effect in the main read-out, with a control signal flat, not every such curve was filed as active; also: % of control where 0% means no effect)
Chain of 3',5'-cyclic-AMP phosphodiesterase 4B (Homo sapiens) (Q07343 whole entry, looked up): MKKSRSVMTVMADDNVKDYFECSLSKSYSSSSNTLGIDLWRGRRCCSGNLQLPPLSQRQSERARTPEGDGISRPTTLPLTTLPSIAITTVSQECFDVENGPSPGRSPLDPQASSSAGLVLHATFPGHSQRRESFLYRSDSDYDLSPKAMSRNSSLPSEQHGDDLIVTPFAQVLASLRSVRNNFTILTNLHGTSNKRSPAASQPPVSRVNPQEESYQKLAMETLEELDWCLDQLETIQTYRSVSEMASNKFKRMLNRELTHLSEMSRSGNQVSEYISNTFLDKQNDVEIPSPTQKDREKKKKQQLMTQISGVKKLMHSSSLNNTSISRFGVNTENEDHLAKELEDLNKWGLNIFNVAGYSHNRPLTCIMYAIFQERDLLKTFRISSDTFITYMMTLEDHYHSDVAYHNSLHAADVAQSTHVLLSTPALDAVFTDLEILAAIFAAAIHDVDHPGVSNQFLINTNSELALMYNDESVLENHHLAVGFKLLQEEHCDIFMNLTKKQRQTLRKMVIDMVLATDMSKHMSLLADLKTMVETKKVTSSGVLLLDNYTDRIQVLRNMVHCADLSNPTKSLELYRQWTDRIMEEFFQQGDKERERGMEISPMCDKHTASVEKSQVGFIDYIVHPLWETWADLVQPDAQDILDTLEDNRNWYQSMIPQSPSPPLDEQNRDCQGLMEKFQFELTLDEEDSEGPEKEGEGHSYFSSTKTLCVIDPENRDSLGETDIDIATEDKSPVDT
Method in brief: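 Cell-based read-out of cAMP via a modified cyclic nucleotide-gated channel and membrane potential dye (535/590 nm) in HEK293 cells expressing PDE4 endogenously. Compounds tested up to 22.9 uM final; 100 uM RO 20-1724 reference.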

[8] = molecular target: Guanine nucleotide-binding protein G(i) subunit alpha-1 (Homo sapiens) (UniProt P63096); experiment: qHTS Assay for Inhibitors of RGS12 GoLoco Motif Activity (Green Fluorophore) (AID 879);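 also: 0% = labeled peptide with Gαi1 and full inhibition = labeled peptide alone without protein; negative values mean loss of peptide binding seen as reduced polarization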
Method in brief: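 A drop in FITC polarization marked displacement of the FITC-tagged RGS12 GoLoco peptide (10 nM) from Gαi1 (50 nM). Compounds were incubated 10 min at room temperature in Tris pH 7.5 buffer containing 150 mM NaCl, 0.1 mM GDP and 0.05% NP40; unlabeled peptide titration served as control.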

[9] = qHTS Assay for Identification of Small Molecule Antagonists for NFkB Signaling Pathway (AID 895; active = well fitted inhibition curve with a large enough effect in the signal ratio, with a control signal flat, not every such curve was filed as active; the % refers to the signal ratio; also: % is scaled to controls: 0 for no effect and ±100 for the full control effect)
Method in brief: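 Beta-lactamase reporter read-out (460 and 530 nm emission ratio, 405 nm excitation, 2 hrs substrate loading RT) after 5 hr stimulation with 10 pM TNF alpha in compound-treated NFkB-bla ME-180 cells in low-serum medium.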

[10] = qHTS Assay for Identification of Small Molecule Agonists for Thrombopoietin (TPO) Signaling Pathway (AID 917); also: % is scaled to controls: 0 for no effect and ±100 for the full control effect
Method in brief: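 Cell-based luciferase reporter screen. Mouse Ba/F3 line stably expressing human TPO receptor; IL-3 removed overnight before plating. Co-treatment with compound and EC50 TPO (26 pM), 24 hrs at 37 C, then luminescence.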

[11] = molecular target: Muscarinic acetylcholine receptor M1 (Rattus norvegicus) (UniProt P08482); experiment: qHTS Assay for Antagonists of Acetylcholine Muscarinic M1 Receptor: Kinetic Measurement of Intracellular Calcium Response (AID 943);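 also: Fluo-4 calcium signal as peak divided by basal fluorescence over 4 min; nearly all actives have a fitted effect of over 75% in size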
Chain of Muscarinic acetylcholine receptor M1 (Rattus norvegicus) (P08482 whole entry, looked up): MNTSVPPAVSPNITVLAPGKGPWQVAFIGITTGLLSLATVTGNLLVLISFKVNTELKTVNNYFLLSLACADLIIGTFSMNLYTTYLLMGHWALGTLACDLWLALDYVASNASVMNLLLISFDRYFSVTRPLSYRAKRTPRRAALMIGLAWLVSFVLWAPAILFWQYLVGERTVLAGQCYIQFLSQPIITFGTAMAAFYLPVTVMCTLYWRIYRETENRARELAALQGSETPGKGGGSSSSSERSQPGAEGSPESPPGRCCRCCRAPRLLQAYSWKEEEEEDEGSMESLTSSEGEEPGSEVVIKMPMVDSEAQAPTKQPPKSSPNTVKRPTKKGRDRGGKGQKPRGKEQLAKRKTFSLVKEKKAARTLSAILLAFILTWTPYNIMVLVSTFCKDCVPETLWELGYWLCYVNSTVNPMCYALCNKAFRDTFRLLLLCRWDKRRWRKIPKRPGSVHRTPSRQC
Method in brief: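 Antagonism is measured as inhibition of the carbachol-evoked calcium rise in CHO cells transfected with rat M1. Cells are dye-loaded, exposed to compound for 10 min, then stimulated with 100 nM carbachol (EC80).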

[12] = molecular target: Pyruvate kinase (Leishmania mexicana) (UniProt Q27686); experiment: qHTS Validation Assay for Inhibitors of Leishmania Mexicana Pyruvate Kinase (AID 945);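 also: 0% = DMSO only neutral control wells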
Chain of Pyruvate kinase (Leishmania mexicana) (Q27686 2-499 E452W): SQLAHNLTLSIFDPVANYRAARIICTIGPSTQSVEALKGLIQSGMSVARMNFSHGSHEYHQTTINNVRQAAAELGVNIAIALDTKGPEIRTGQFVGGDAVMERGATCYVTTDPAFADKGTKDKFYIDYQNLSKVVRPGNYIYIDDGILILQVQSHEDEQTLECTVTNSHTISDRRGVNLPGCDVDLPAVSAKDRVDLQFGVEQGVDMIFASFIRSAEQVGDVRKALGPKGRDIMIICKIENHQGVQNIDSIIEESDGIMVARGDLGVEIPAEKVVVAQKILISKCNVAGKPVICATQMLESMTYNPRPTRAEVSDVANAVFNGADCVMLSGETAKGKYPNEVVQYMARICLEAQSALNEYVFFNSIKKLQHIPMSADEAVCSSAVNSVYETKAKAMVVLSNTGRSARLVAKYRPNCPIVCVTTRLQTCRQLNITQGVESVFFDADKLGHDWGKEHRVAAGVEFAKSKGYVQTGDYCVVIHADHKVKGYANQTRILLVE
Method in brief: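 Luminescent ATP detection (PKLight) after a 1 h room-temperature reaction of 0.2 nM LmPYK E451W mutant with 0.5 mM PEP and 0.1 mM ADP at pH 7.2. Activity is normalized to DMSO-only control wells.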

[13] = molecular target: Pyruvate kinase PKM (Homo sapiens) (UniProt P14618); experiment: qHTS Assay for Activators of Human Muscle Pyruvate Kinase (AID 954; active = well fitted curve in the direction sought with a large enough effect, not every such curve was filed as active;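 also: 0% = uninhibited enzyme and -100% = no enzyme or full thiadiazolimine inhibition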)
Chain of Pyruvate kinase PKM (Homo sapiens) (P14618 whole entry, looked up): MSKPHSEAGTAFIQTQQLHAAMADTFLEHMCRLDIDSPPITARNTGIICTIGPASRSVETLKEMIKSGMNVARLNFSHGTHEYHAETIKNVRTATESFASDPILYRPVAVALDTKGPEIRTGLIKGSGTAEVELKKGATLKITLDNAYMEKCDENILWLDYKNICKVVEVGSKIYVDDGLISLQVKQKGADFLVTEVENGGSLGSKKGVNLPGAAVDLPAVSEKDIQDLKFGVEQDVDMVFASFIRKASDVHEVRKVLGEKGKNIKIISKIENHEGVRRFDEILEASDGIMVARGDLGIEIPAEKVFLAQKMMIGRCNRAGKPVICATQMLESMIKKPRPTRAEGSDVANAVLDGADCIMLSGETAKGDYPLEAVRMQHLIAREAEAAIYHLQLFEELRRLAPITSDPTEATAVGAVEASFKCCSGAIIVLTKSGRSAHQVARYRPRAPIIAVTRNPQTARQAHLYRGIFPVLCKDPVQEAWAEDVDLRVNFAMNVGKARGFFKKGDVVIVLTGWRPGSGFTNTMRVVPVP
Method in brief: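 ATP production by PKM2 detected via luciferase luminescence after 1 h room-temperature reaction (0.1 nM enzyme, PEP at Km 0.5 mM, ADP 0.1 mM, pH 7.2 imidazole buffer). Inhibition scaled to no-enzyme control; activation referenced to 0.3 nM enzyme wells.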

[14] = molecular target: Alpha-galactosidase A (Homo sapiens) (UniProt P06280); experiment: Counterscreen for Glucocerebrosidase Inhibitors: qHTS Assay for Human alpha-Galactosidase at pH 4.5 (AID 992); also: 0% is about no effect
Method in brief: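 Fluorogenic 1536-well qHTS at pH 4.5 (citrate, Tween-20): 2 nM enzyme, 80 uM 4-MU-alpha-galactoside, 20 min room temperature, NaOH/glycine stop. Titration 0.7 nM to 77 uM, data normalized to no-enzyme and full-activity controls, Hill-fitted AC50.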

[15] = molecular target: alpha-glucosidase (Oryza sativa, rice) (UniProt Q653V4); experiment: Counterscreen for Glucocerebrosidase Inhibitors: qHTS Assay for Rice alpha-Glucosidase at pH 5.0 (AID 997);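 also: 0% = full activity with enzyme and -100% = basal without enzyme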
Method in brief: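 Endpoint fluorogenic assay at pH 5.0: compounds (0.7 nM to 77 uM) titrated against 4 nM rice enzyme and 400 uM 4-MU-alpha-glucoside for 20 min at room temperature; NaOH/glycine stop, read ex 365/em 440 nm, Hill-fitted AC50.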

[16] = Validation of Assay for Modulators of Lamin A Splicing (AID 1459; active = well fitted curve in the direction sought with a large enough effect in the signal ratio; the % refers to the signal ratio;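 also: cells exposed to compound for two days before reading; 0% is about no effect; ratio rise marks activators and ratio drop marks inhibitors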)
Method in brief: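 HeLa S3 lamin A-EGFP/DsRed2 stable clone, 600 cells/well, Opti-MEM 2% FBS; compounds by pin tool; 48 hrs, 37 °C/5% CO2; Acumen 488 nm scan, objects 10-100 um; GFP/RFP intensity ratio.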

[17] = molecular target: DNA repair nuclease/redox regulator APEX1 (Homo sapiens) (UniProt P27695); experiment: qHTS Validation Assay for Inhibitors of the Human Apurinic/apyrimidinic Endonuclease 1 (APE1) (AID 1705)
Chain of DNA repair nuclease/redox regulator APEX1 (Homo sapiens) (P27695 whole entry, looked up): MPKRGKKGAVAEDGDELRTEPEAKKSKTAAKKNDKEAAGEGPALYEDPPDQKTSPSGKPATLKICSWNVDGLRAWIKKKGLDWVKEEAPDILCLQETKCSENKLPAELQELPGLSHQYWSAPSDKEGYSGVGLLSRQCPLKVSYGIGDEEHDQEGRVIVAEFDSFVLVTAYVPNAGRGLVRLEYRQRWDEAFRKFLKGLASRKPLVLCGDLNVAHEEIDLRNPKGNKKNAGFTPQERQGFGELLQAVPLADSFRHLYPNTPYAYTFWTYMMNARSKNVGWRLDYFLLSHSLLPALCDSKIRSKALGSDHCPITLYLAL
Method in brief: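 qHTS, 1536-well. APE1 + cpd 15 min RT → 50 nM TAMRA/BHQ-2 THF-abasic dsDNA substrate → kinetic fluorescence, 3 reads/60 s; delta(read3−read1) = reaction progress. No-enzyme buffer = negative control.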

[18] = Counterscreen for APE1 Inhibitors: Fluorescent Dye Displacement Validation Assay (AID 1707);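 also: plate controls were ThO with dsDNA and no compound for no effect and ThO without dsDNA for full effect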
Method in brief: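 Counterscreen flags promiscuous DNA binders: compounds displacing ThO from duplex DNA (abasic THF site, 50 nM) reduce 540 nm emission (480 nm excitation). ThO 250 nM final; Tris-HCl pH 7.5 with NaCl, MgCl2 and Tween-20.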

[19] = molecular target: Endonuclease 4 (Escherichia coli (strain K12)) (UniProt P0A6C1); experiment: Counterscreen for APE1 Inhibitors: qHTS Validation Assay for Inhibitors of Endonuclease IV (AID 1708); also: % is scaled to controls: 0 for no effect and ±100 for the full control effect
Method in brief: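 Incision of a double-stranded 50 nM TAMRA/BHQ-2 abasic substrate was followed kinetically (525/598 nm, reads every 60 s) after 15 min enzyme–compound preincubation with 2 nM EndoIV in pH 7.5 Tris buffer with MgCl2, DTT and Tween-20; concentration-response format.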

[20] = qHTS for differential inhibitors of proliferation of Plasmodium falciparum line Dd2 (AID 1882); settings: Potency: Plasmodium falciparum Dd2 proliferation inhibition;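 also: plate controls were DMSO vehicle for no effect and 0.29 µM artemisinin for full effect; nearly all actives have a fitted effect of over 65% in size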
Method in brief: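 SYBR Green DNA fluorescence (ex 485, em 535 nm) after overnight lysis quantifies parasite growth; compound exposure lasted 72 h at 37 C on infected red cells at 2.5% hematocrit, 0.3% parasitemia (final). Artemisinin 0.29 uM and vehicle wells define normalization.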

[21] = qHTS Assay for Modulators of Human Peripheral Myelin Protein 22 (PMP22) Expression/Activity (AID 1967; active = well fitted curve in the direction sought with a large enough effect in the signal ratio; the % refers to the signal ratio;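 also: 0% = untreated cells and 100% end not stated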)
Method in brief: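 Luminescence ratio of Pmp22 promoter-driven green luciferase to EF-alpha-driven red luciferase, in engineered mouse MSC80 Schwann cells, served as read-out. Compounds were incubated 24h; untreated cells defined 0% Activity; curves were classified by r2, magnitude and activity.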

[22] = molecular target: Ferritin light chain (Equus caballus) (UniProt P02791); experiment: qHTS Validation Assay for Identification of Novel General Anesthetics (AID 2323); also: % is scaled to controls: 0 for no effect and ±100 for the full control effect
Chain of Ferritin light chain (Equus caballus) (P02791 2-175 limits assumed): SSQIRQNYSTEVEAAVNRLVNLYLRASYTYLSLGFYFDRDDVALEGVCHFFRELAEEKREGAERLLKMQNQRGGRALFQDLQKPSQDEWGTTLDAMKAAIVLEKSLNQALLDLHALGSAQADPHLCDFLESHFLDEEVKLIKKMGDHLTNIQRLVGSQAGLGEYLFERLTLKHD
Method in brief: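 Fluorescence at 535 nm (excitation 380 nm) reported loss of 1-AMA binding to horse-spleen apoferritin (10 uM) in PBS with 50% saturated 1-aminoanthracene, after 10 min room-temperature incubation with compound; values from Hill fits of normalized response.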

[23] = molecular target: ATP-dependent DNA helicase Q1 (Homo sapiens) (UniProt P46063); experiment: qHTS Validation Assay for Inhibitors of RecQ-Like Dna Helicase 1 (RECQ1) (AID 2353);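 also: plate controls were DMSO vehicle for no effect and enzyme-free control for full effect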
Chain of ATP-dependent DNA helicase Q1 (Homo sapiens) (P46063 whole entry, looked up): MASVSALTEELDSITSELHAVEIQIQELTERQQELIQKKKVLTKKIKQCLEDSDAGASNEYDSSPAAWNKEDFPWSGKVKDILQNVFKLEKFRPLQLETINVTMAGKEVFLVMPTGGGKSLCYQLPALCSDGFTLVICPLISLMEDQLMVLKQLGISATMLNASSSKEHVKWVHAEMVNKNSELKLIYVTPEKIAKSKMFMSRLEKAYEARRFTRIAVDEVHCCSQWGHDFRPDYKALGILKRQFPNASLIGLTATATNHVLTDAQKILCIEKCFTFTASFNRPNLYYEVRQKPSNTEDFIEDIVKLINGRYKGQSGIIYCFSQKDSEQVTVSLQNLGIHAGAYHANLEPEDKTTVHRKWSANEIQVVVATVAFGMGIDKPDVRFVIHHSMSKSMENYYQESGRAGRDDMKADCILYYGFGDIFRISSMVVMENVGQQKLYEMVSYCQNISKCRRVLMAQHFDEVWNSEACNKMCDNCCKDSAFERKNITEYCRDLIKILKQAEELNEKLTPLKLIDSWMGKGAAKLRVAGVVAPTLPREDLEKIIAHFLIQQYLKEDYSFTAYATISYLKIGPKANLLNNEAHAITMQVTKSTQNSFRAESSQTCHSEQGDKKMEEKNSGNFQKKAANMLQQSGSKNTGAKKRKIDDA
Method in brief: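 RECQ1T1 50 nM; forked duplex (20 bp + 30-nt ss tails) 200 nM, ATP 2 mM final; pH 8.0, 2 mM MgCl2, 2.5 ug/ml poly(dI-dC); 15 min compound preincubation; discontinuous kinetic read over 2 h at RT.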

[24] = Validation screen for small molecules that induce DNA re-replication in MCF 10A normal breast cells (AID 463097); also: 0% is about no effect; nearly all actives have a fitted effect of over 60% in size
Method in brief: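 Image-based qHTS: normal breast cells are incubated with compound for 48 hr, stained with Hoechst, and scanned for total nuclear fluorescence. Compounds raising the fraction of nuclei with elevated DNA content count as re-replication inducers.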

[25] = Quantitative high throughput screen for delayed death inhibitors of the malarial parasite plastid, 96 hour incubation (AID 488745);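 also: luciferase-expressing P. falciparum in erythrocytes at 2% hematocrit and 0.1% parasitemia; % is scaled to controls: 0 for no effect and ±100 for the full control effect; nearly all actives have a fitted effect of over 70% in size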
Method in brief: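 Readout is firefly luciferase luminescence from an integrated reporter in P. falciparum; lower signal marks inhibited growth. Cultures at 2% hematocrit and 0.1% parasitemia were treated with compound across two generations (96 h, 37 C, 5% CO2).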

[26] = Quantitative high throughput screen for delayed death inhibitors of the malarial parasite plastid, 48 hour incubation (AID 488752); also: % is scaled to controls: 0 for no effect and ±100 for the full control effect; nearly all actives have a fitted effect of over 65% in size
Method in brief: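 First, compound was pinned into RPMI 1640 medium containing 0.5% Albumax. Next, reporter-parasite-infected erythrocytes were added to 2% hematocrit and 0.1% parasitemia. After 48 h at 37 C under 5% CO2, luciferase detection reagent was added and luminescence read.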

[27] = molecular target: Transient receptor potential cation channel subfamily V member 1 (Homo sapiens) (UniProt Q8NER1); experiment: HTS Assay for Compounds that Act as Enhancers of the Vanilloid Receptor 1 (AID 488979); also: 0% is about no effect
Chain of Transient receptor potential cation channel subfamily V member 1 (Homo sapiens) (Q8NER1 whole entry, looked up): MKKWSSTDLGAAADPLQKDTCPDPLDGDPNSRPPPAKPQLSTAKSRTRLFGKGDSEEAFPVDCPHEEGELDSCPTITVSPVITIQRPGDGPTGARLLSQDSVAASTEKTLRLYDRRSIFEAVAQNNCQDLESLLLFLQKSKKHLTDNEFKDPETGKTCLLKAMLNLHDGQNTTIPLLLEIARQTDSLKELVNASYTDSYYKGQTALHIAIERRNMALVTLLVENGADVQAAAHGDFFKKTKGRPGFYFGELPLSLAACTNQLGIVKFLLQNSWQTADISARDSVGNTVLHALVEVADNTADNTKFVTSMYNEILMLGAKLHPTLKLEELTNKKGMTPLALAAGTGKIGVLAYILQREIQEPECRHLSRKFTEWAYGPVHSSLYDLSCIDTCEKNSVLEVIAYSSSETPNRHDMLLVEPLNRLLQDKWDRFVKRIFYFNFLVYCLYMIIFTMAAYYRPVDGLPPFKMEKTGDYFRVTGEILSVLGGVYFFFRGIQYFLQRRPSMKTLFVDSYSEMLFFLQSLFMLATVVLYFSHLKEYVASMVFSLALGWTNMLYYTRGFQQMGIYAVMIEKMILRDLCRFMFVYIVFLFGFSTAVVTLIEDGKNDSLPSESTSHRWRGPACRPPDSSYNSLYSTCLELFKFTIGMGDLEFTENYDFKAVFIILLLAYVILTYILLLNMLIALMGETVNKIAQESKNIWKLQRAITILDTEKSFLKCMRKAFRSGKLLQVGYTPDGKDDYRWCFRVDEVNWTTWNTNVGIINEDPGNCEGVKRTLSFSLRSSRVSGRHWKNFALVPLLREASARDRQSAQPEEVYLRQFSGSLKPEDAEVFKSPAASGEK
Method in brief: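 Calcium influx kinetics via Fluo-8 (480/520 nm) in TRPV1-expressing cells, 2000/well cultured overnight at 35.5C. Compound-alone read 3 min (agonist phase), followed by EC20 capsaicin challenge for 2 min (enhancer phase).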

[28] = molecular target: Thyrotropin-releasing hormone receptor (Homo sapiens) (UniProt P34981); experiment: qHTS for Small Molecule Agonists and Allosteric Enhancers of Human TRH Receptor: Validation Screen for Agonists (AID 493127;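 active = calcium activation more than 3 SD above the typical response in the agonist read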;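 also: intracellular calcium rise by fluo-8 fluorescence before TRH EC20 addition; 0% is about no effect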); settings: TRH receptor agonist cell assay; at 2 µM; stronger effect = higher value
Method in brief: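 Compounds are added by online pintool to dye-loaded TRHR cells while fluorescence is recorded every second. A rise in calcium signal during the agonist read marks activation; a later 10 nM TRH addition (EC20) serves the separate enhancer mode.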

[29] = molecular target: Galactokinase (Homo sapiens) (UniProt P51570); experiment: qHTS Validation Assay for Inhibitors of Human Galactokinase (GALK) (AID 493189); also: 0% is about no effect
Method in brief: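 5 nM GALK / 100 uM galactose / 35 uM ATP, 20 mM HEPES pH8.0, 5 mM MgCl2, 60 mM NaCl, 1 mM DTT, 0.01% BSA (final). RT 1 h; Kinase-Glo Plus luminescence.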

[30] = Validation screen for small molecules that induce DNA re-replication in SW480 colon adenocarcinoma cells (AID 504364); also: 0% is about no effect
Method in brief: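 Image-based qHTS: compounds were incubated with SW480 cells for 48 hr, nuclei stained with Hoechst, and per-nucleus fluorescence intensity scanned to flag cells with excess DNA content.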

CC(=O)NCCc1ccc(O)c(O)c1
inactive: activity change, negative = inhibition [1] -4.94% [at 38 µM] | Potency [2] | activity change, negative = inhibition [3] 11.3% [at 38 µM] | activity, negative = inhibition [4] 5.1% [at 38 µM] | Potency [5] > 46 µM | Potency [6] > 46 µM | Potency [7] | outcome [8] | Potency [9] | outcome [10] | Potency [11] | Potency [12] | outcome [13] | outcome [14] | outcome [15] | outcome [16] | Potency [17] | Potency [18] | outcome [19] | Potency [20] | outcome [21] | outcome [22] | Potency [23] | outcome [24] | Potency [25] | Potency [26] | outcome [27] | activation [28] 0.75% | outcome [29] | outcome [30]
